Only some compounds are listed: those with a hit (about 2% of all), similar ones and a draw of the others.
CHO-K1 Ca antag = counter-screen for M1 antagonists: effect in parental CHO-K1 cells; 0.6% of 360,000 active; ATP-induced calcium, Fluo-8 fluorescence; inhibition, % at 3 µM;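 active = inhibition above a per-plate cutoff, the plate's mean sample inhibition plus 3 SD, cut at about 24% in these data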
M4 ag = agonists of human muscarinic M4 receptor (CHRM4) | AID 624127 | activation, % at 3 µM | CHO-K1 hM4/Gqi5, Fluo-8 calcium fluorescence; vehicle 0%, full acetylcholine response 100% | P08173 | 0.14% of 360,000 active;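 active = activation above the run mean over all test wells plus 3 SD, cut at about 32% in these data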;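 also: peak over basal fluorescence ratio per well then scaled between controls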
Target sequence (P08173 whole entry, looked up): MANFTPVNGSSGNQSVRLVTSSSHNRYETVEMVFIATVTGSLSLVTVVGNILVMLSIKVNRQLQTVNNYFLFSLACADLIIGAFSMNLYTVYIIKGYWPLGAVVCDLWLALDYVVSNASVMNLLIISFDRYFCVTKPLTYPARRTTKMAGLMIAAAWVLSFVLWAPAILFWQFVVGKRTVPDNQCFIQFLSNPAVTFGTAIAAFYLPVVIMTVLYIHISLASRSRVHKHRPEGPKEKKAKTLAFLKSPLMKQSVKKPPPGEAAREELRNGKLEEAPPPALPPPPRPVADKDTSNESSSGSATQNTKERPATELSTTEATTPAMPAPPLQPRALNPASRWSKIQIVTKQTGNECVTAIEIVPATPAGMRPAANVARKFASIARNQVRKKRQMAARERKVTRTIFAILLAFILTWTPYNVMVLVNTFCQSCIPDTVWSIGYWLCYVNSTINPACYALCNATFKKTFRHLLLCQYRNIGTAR
M4 antag = blocks acetylcholine activation of human M4 receptor | P08173 | CHO-hM4 cells, ACh EC80, Fluo-8 calcium fluorescence | inhibition, % at 3 µM | 0.73% of 360,000 active;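 active = inhibition above its plate's cutoff, the mean inhibition of sample wells plus 3 SD, cut at about 27% in these data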
CHO-K1 Ca PAM = M1 PAM counterscreen hit in parental CHO-K1 cells | ATP EC20, Fluo-8 calcium fluorescence; 0% at ATP EC20, 100% at ATP max | activation, % at 3 µM | 0.02% of 360,000 active | AID 602247;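 active = activation above the run cutoff, the mean activation of all test compounds plus 3 SD, cut at about 40% in these data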;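 also: peak over basal fluorescence ratio in a 140 s read after ATP addition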
CHRM4 PAM = positive allosteric modulators of human muscarinic M4 receptor; 0.4% of 360,000 active; CHO-K1 hM4/Gqi5, Fluo-8 calcium fluorescence, ACh EC20; 0% = ACh EC20, 100% = maximal ACh; activation, % at 3 µM;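 active = activation above its plate's cutoff, the mean activation of sample wells plus 3 SD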
CHO-K1 Ca ag = counter-screen for M1 agonists: effect in parental CHO-K1 cells. Fluo-8 calcium fluorescence; scaled to maximal ATP response, vehicle zero. activation, % at 3 µM. 0.48% of 360,000 active. AID 602248; in the data active = activation above about 15%;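 also: untransfected CHO-K1 host cells lacking M1 receptor as counterscreen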
Hits are given with their value; . = inactive; / = no result shown.

SMILES | CHO-K1 Ca antag | M4 ag | M4 antag | CHO-K1 Ca PAM | CHRM4 PAM | CHO-K1 Ca ag
O=C(O)c1cccc(Cn2c(Cl)c(/C=N/NC(=O)c3cccc(O)c3)sc2=O)c1 | . | . | 33.1 | . | . | .
O=C1CSC(=Nc2ccc(Cl)cc2)N1Cc1cccnc1 | . | . | . | . | . | .
CCOC(=O)C1(CCOc2ccccc2)CCN(Cc2ccc(OC)cc2)CC1 | . | . | . | . | . | 18
N#CC(Sc1ccccn1)c1ccc(Cl)cc1Cl (centres undefined) | . | . | . | . | . | .
COc1ccccc1CNC(=O)CN(CCc1ccccc1)S(C)(=O)=O | . | . | . | . | . | .
CN(NC(=O)C(=O)NCc1ccco1)C(=O)Nc1ccc(Cl)cc1 | 26.5 | . | . | . | . | .
CCOC(=O)c1c(S(=O)(=O)NCC(=O)Nc2ccc(F)cc2)c(C)n(C)c1C | . | . | . | . | . | .
O=C(Nc1ncccc1O)c1ccc(Cl)c(S(=O)(=O)N2CCCCCC2)c1 | . | . | . | . | . | .
CCn1c(=O)c(C(=O)NNC(=O)c2ccccc2F)c(O)c2ccccc21 | . | . | . | . | . | .
CCOC(=O)C1(C)CCN1C(=O)c1cccnc1Oc1ccccc1 (centres undefined) | . | . | . | . | . | .
Cc1nc2scc(C)n2c(=O)c1S(=O)(=O)NCC1CCN(Cc2ccc(Cl)cc2)CC1 | . | . | 65 | . | . | .
CN1C(=O)c2ccc(NC(=O)C3CC3)cc2C1=O | . | . | . | . | . | .
O=c1c2ccccc2n2c(-c3cccc(Cl)c3)nnc2n1Cc1ccccc1 | . | . | . | . | . | .
COc1ccc(/C=C/C2=Nc3ccccc3NC(C)(C)C2)cc1OC | . | . | . | . | . | .
CCN(CC#CCC(O)(c1ccccc1)C1CCCC1)C(C)C (centres undefined) | . | . | 92 | . | . | .
CN1CCc2c(c3ccccc3n2Cc2ccccc2)C1 | . | . | 57 | . | . | .
C[n+]1c(/C=C/c2ccc(O)cc2)ccc2ccccc21 | . | . | . | . | . | .
CC1CCN(CCOCCSc2ccc(Cl)cc2)CC1 | 26.9 | . | . | . | . | .
COC(=O)c1ncccc1SC | . | . | . | . | . | .
CC(C)(C#CC(O)(c1ccccc1)c1ccccc1)N1CCCCC1 | . | . | 47.0 | . | . | .
CN1C2CCC1CC(OC(c1ccccc1)c1ccccc1)C2 (centres undefined) | / | . | 99.1 | / | . | /
COc1ccc(-c2cc(C(=O)N3CCN(c4ncccn4)CC3)c3ccccc3n2)cc1OC | . | . | . | . | . | .
COc1cccc(C2SCC(=O)N2c2ccc(Br)cc2)c1OC (centres undefined) | . | . | 65.7 | . | . | .
O=C(Cn1cc(S(=O)(=O)Cc2ccc([N+](=O)[O-])cc2)c2ccccc21)N1CCOCC1 | . | . | . | . | . | .
CCC1CCCCN1CCCNC(=O)c1ccc2c(c1)N(Cc1c(F)cccc1Cl)C(=O)CS2 (centres undefined) | . | . | 100 | . | . | .
SMILES | CHO-K1 Ca antag | M4 ag | M4 antag | CHO-K1 Ca PAM | CHRM4 PAM | CHO-K1 Ca ag
CC(NC(=O)c1ccc(NC2=NC3CS(=O)(=O)CC3S2)cc1)c1ccccc1 (centres undefined) | . | . | 94 | . | . | .
CC1CCCC(NC(=O)C2CCN(S(=O)(=O)c3cnc[nH]3)CC2)C1C (centres undefined) | . | . | . | . | . | .
COc1ccccc1CCN=C(N)NS(=O)(=O)c1ccc(C)cc1 | . | . | . | . | . | 17
O=C1CC2C(=O)NCCN2C(=NC(=O)c2ccc(Cl)cc2)N1 (centres undefined) | . | . | . | . | . | .
CCSc1ccc2c(c1)N(CCCN1CCN(C)CC1)c1ccccc1S2 | . | . | . | . | . | .
O=C(Cn1c2ccccc2c(=O)c2cc([N+](=O)[O-])ccc21)Nc1ccccc1Cl | . | . | . | . | . | 15
CN1CCCCC1CCN1c2ccccc2Sc2ccc(S(C)=O)cc21 (centres undefined) | . | . | 88.0 | . | . | .
COc1cccc(NC(=O)COC(=O)c2sccc2C)c1 | . | . | . | . | . | .
COC(=O)c1cccc(NC(=S)NCc2ccc(Cl)cc2)c1 | . | . | . | . | . | .
CC(=O)c1cccc(NC(=O)c2cc(-c3cccs3)on2)c1 | . | . | . | . | 16 | .
CC(=O)c1cccc(NC(=O)c2ccc(C)o2)c1 | . | . | . | . | . | .
COc1ccc(CN(Cc2ccccn2)S(=O)(=O)c2ccc(-n3cnnn3)cc2)cc1 | 40.0 | . | . | . | . | .
Cc1scc2c1N(C(=O)CN1CCN(C)CC1)c1ccccc1NC2=O | . | . | 98 | . | . | .
O=C1C(SCCO)=C(SCCO)C(=O)c2ccccc21 | . | . | 61.1 | . | . | .
C#CCCCCCCC#CCN(C)C | 26 | . | . | . | . | .
CN(CC(=O)Nc1ccc(S(=O)(=O)N2CCCC2)cc1)CC(=O)Nc1cccc(F)c1 | . | . | . | . | . | 18
CC1(c2ccc(OC(F)F)cc2)NC(=O)N(CC(=O)Nc2ccc3c(c2)OCO3)C1=O (centres undefined) | . | 32 | . | . | . | 29
O=C(NCCSCc1ccccc1)c1ccc(C2SCC(=O)N2Cc2ccccc2)cc1 (centres undefined) | . | . | 34.5 | . | . | .
COc1ccc(N(CC(=O)Nc2ccc(OC)cc2OC)S(=O)(=O)c2ccccc2)cc1 | . | . | . | . | . | .
Cc1nonc1NC(=O)CSc1nc2ccc(Cl)cc2[nH]1 | 34 | . | . | . | . | .
Brc1ccc(-n2cccc2/C=N/n2cnnc2)cc1 | . | . | . | . | . | .
COc1ccc(C2NC(=S)N3C(c4ccc(OC)cc4)NC(=S)N23)cc1 (centres undefined) | . | . | . | . | . | .
O=C(NCc1ccccn1)C1CCCN(S(=O)(=O)c2ccc(Br)cc2)C1 (centres undefined) | 24 | . | . | . | . | .
CCC(C)C(NS(=O)(=O)c1ccc(C)cc1)C(=O)Oc1ccc2c3c(c(=O)oc2c1)CCC3 (centres undefined) | . | . | . | 49 | . | .
COc1ccc(S(=O)(=O)/N=C2/C=CC(=O)C(C)=C2C)cc1 | . | . | . | . | . | .
Cc1ccc(N2C(=O)CC(NNc3nc4ccccc4s3)C2=O)cc1 (centres undefined) | . | . | . | . | . | 17
COc1cccc(Oc2coc3c(CN4CCOCC4)c(O)ccc3c2=O)c1 | 28 | . | . | . | . | .
COc1ccc(CNS(=O)(=O)NCc2ccc(OC)c(OC)c2)cc1 | . | . | . | . | . | .

Source: PubChem BioAssay
